Test results: PubChem BioAssay AID504840 (Johns Hopkins Ion Channel Center, 2011)
Among all 1,500 compounds or so, about 890 (59%) were called active.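 How the source made its calls: active means inhibition of the choline-evoked signal at any tested dose together with a fitted dose-response curve; inactive means no inhibition at any dose or no curve.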 The set was probably picked from earlier hits. Only a sample is shown. Measured potencies and affinities stand elsewhere.

molecular target: High affinity choline transporter 1 (Homo sapiens) (UniProt Q9GZV3); assay: CHT inhibitors, dose response, cell-based, 5-point CRC, membrane potential dye (AID 504840); conditions: HEK293-CHT, choline-induced depolarization, CHT with LV-to-AA double alanine mutation; series mostly up to 37 µM
Sequence (Q9GZV3 whole entry, looked up): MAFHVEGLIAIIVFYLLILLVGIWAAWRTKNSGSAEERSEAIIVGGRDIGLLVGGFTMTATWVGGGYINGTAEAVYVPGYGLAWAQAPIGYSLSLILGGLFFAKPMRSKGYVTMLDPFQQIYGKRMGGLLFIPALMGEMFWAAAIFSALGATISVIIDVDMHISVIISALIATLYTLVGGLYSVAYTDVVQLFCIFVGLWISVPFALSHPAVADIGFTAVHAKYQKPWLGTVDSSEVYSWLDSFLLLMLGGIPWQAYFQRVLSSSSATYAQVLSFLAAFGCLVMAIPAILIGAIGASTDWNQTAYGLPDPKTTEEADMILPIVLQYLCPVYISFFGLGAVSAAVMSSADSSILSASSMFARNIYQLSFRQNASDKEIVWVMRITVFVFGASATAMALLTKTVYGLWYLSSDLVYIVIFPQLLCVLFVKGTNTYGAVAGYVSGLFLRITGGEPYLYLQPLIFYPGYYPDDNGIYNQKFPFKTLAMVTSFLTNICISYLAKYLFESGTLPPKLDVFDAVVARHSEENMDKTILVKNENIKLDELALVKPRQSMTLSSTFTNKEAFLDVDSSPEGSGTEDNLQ

outcome, inactive:
CC(C)(C)Nc1nc(Cl)nc(N(C#N)CN2C(=O)c3ccccc3S2(=O)=O)n1, Cc1ccc(SC(CC(=O)c2ccc(C(C)(C)C)cc2)C(=O)O)cc1 (stereo not drawn), O=C(NN1C(=O)/C(=C/c2cccc(O)c2)SC1=S)c1ccccc1O, O=C(O)c1ccc(/C=C2\SC(=S)N(NC(=O)c3ccc(Br)cc3)C2=O)cc1, COc1ccc(N(CCCN2C(=O)c3cccc4cccc(c34)C2=O)C(=O)c2ccncc2)cc1, CC1CC(C)(C)N(C(=O)CN2C(=O)c3ccccc3C2=O)c2ccccc21 (stereo not drawn), COc1ccc(OCC(=O)N/N=C/C=C/c2ccccc2)cc1, Oc1c(Br)cc(/C=N/NC(=S)NCc2ccco2)cc1Br, COc1ccc(C(=O)NNC(=S)NC(=O)c2ccccc2)cc1, CCCOc1ccc(C(=O)NNC(=S)NC(=O)c2ccccc2)cc1, CC(C)(C)N/N=C/c1cc(Cl)cc([N+](=O)[O-])c1O, CCOC(=O)c1ccc2c(c1)[nH]c(=S)n2CC, CCCCn1c(=O)n(Cc2cccc(F)c2)c(=O)c2c1ncn2Cc1ccco1, N#Cc1nc(Cc2cccc3ccccc23)oc1N1CCOCC1, O=C(Cn1ncc2c3ccccc3n(Cc3ccccc3)c2c1=O)NCCCN1CCOCC1, Oc1cccc(-n2nnnc2SCc2ccccc2F)c1, Cc1ccccc1-n1nnnc1Sc1nnnn1-c1ccccc1, COc1ccc(Cl)cc1NC(=O)C[n+]1cccc(C)c1, C=Cn1cc[n+](CC(=O)c2ccc(Cl)c(Cl)c2)c1, C=Cn1cc[n+](CC(=O)c2ccc(Cl)cc2)c1, O=[N+]([O-])c1cc([N+](=O)[O-])c2c(=Nc3ccccc3)n(-c3ccccc3)n(O)c2c1, CCCNC(=O)c1ccc(COc2ccc(C)cc2)o1, Cc1ccc(C(=O)CCC(=O)NC2CCCC(C)C2C)cc1 (stereo not drawn), CC1CCC(NC(=O)c2ccc(CS(=O)(=O)Cc3ccccc3F)o2)CC1 (stereo not drawn), CCC(Oc1ccc(C)cc1)C(=O)Nc1ccc(S(=O)(=O)Nc2nccs2)cc1 (stereo not drawn), Cc1ccccc1OC(C)C(=O)Nc1ccc(S(=O)(=O)Nc2nccs2)cc1 (stereo not drawn), O=C(Nc1ccccc1OC(F)F)c1cccc(S(=O)(=O)N2CCCC2)c1, CC(NCc1ccc(F)cc1)C(=O)Nc1cc(S(=O)(=O)N2CCCCC2)ccc1Cl (stereo not drawn), Cc1cc(C)n2nc(SCc3cccc(S(=O)(=O)N(C)C)c3)nc2n1, CCOC(=O)C1CCCN(C(=O)Cc2c(F)cccc2Cl)C1 (stereo not drawn), CSc1ccc(C(=O)C2CCCN(C(=O)c3nonc3C)C2)cc1 (stereo not drawn), Cc1ccc(SCC2(O)CCN(C(=O)c3ccc(Cl)cc3)CC2)cc1, O=C(Cc1ccccc1F)c1ccc(O)cc1O, Cc1sc(NC(=O)c2ccco2)nc1-c1ccccc1, O=c1c2ccccc2nc(-c2ccccc2)n1Cc1ccco1, CC1CCCCN1C(=O)c1ccc(C(=O)Nc2ccc(F)cc2)cc1 (stereo not drawn), O=C(CCc1ccccc1)NNC(=S)NC(=O)c1ccc(Cl)cc1, COc1cccc(N2C(=O)N(c3ccccc3)C3CS(=O)(=O)CC32)c1 (stereo not drawn), CCCCCn1c(=O)[nH]c2cc(C(=O)NCCCN3CCCCC3CC)ccc2c1=O (stereo not drawn), CCN(CC)CCCN1C=C2C(=O)C(C)(OC(=O)CCC(=O)OC)C(=O)C=C2C=C1C1CC1 (stereo not drawn), Cc1ccc(OCC(=O)NNC(=S)NC(=O)C(C)(C)C)c(Br)c1, CC(Oc1ccc2ccccc2c1)C(=O)NNC(=S)NC(=O)c1ccco1 (stereo not drawn), CCCCCc1cc(=O)oc2c(C(CCN3CCCCC3)c3cc(OC)c(OC)c(OC)c3)c(OC)cc(OC)c12 (stereo not drawn), COc1cc(CN(C)Cc2cc(=O)n3ccsc3n2)ccc1OC(F)F, COc1ccc(CNC(=O)[C@H](C)NC(=O)N2CCn3c2nc2ccccc23)cc1, O=C(Cn1nc(C(F)(F)F)c2c1CCC2)NCc1ccc(F)cc1, CN1CCN(C(=O)CCN2C(=O)/C(=C/c3cccc(Br)c3)SC2=S)CC1, O=C(O)CN1C(=O)/C(=C/C=C/c2ccccc2)SC1=S, CN1CCN(C(=O)CCN2C(=O)S/C(=C/c3ccc(Cl)cc3)C2=O)CC1, COc1ccc(/C=C2/SC(=S)N(CCCC(=O)N3CCN(C)CC3)C2=O)cc1, CC(/C=C1\NC(=S)NC1=O)=C\c1ccccc1, CC(=O)NC(CC(=O)NCCN1C(=O)S/C(=C\c2ccccc2)C1=O)c1ccccc1 (stereo not drawn), CCC(C(=O)N1CCOCC1)n1c(C(=O)OC)cc2occc21 (stereo not drawn), Cc1nc(SCC(=O)NC(=O)NCc2ccccc2)nc(C)c1C, C=CCn1c(SCC(=O)NC(=O)NC2CCCC2)nnc1C1CCCCC1, CN(c1cccc(NC(=O)Nc2cccc(Cl)c2)c1)S(C)(=O)=O, CC(=O)Nc1cc(NC(C)=O)cc(C(=O)OC(C)C(=O)Nc2ccc(S(=O)(=O)N3CCCC3)cc2)c1 (stereo not drawn), CC(=O)Nc1cccc(C(=O)OC(C)C(=O)Nc2ccc(S(=O)(=O)N3CCCC3)cc2)c1 (stereo not drawn), Cc1ccc(S(=O)(=O)N2CCCCC2)cc1NC(=O)CSc1nncn1-c1ccccc1, CC1CCCCC1NC(=O)c1ccc2c(c1)[nH]c(=O)n2C1CCCC1 (stereo not drawn), Cc1cc(C)n2c(SCC(=O)NC3CCCCC3C)nnc2n1 (stereo not drawn), CC1CCC(NC(=O)CCn2ccc3cc(S(=O)(=O)N4CCCC4)ccc32)CC1 (stereo not drawn), CCCc1nc2oc3c(NCC4CCCO4)ncnc3c2c2c1COC(C)(C)C2 (stereo not drawn), CCCN(CCC)Cc1c(C(=O)N/N=C/C(C)=C\c2ccco2)nnn1-c1nonc1N, COc1ccccc1C(=O)NC1CCN(C(=S)NCCc2ccccc2)CC1, COc1ccc(OCC(O)Cn2c(=N)n(Cc3ccccc3)c3ccccc32)cc1 (stereo not drawn), Cc1ccc(OCC(O)Cn2c(=N)n(Cc3ccccc3)c3ccccc32)cc1 (stereo not drawn), Cc1ccc(/C=C2\SC(=S)N(c3c(C)n(C)n(-c4ccccc4)c3=O)C2=O)cc1, Cc1ccc(S(=O)(=O)NC2=C(N3CCN(Cc4ccccc4)CC3)C(=O)c3ccccc3C2=O)cc1, COc1cc(/C=C2/S/C(=N/S(=O)(=O)Cc3ccccc3)NC2=O)c([N+](=O)[O-])cc1OC, COc1ccc(NC(=O)CSc2nccn2Cc2ccccc2)cc1, CCN(C(=O)c1cc2c(=O)n3ccccc3nc2n1CCCOC)C1CCCCC1, O=C(c1cn(-c2ccccc2)nc1-c1ccc(Cl)cc1)N1CCOCC1, O=C(NCCCn1ccnc1)C(=O)c1cn(CC(=O)N2CCCCCC2)c2ccccc12, N/C(=N\O)c1ccc(N2CCN(c3ncccc3C(F)(F)F)CC2)nc1, O=S(=O)(NCc1csc(-c2cccs2)n1)c1ccc(Cl)cc1, Cc1ccc(S(=O)(=O)N2[C@@H](c3ccc(F)cc3)C(C(=O)O)=CC[C@H]2c2ccc(C(C)C)cc2)cc1, CCn1c(N2CCN(S(=O)(=O)c3ccc(Cl)cc3)CC2)nc2ccccc21, CCOc1ccc([C@@H]2CC=C(C(=O)O)[C@H](c3cccc(Cl)c3)N2S(=O)(=O)c2ccc(C)cc2)cc1, COc1ccccc1OCC(=O)NCCS(=O)(=O)N1CCN(c2ccccc2)CC1, CCCCn1c(SCC(=O)Nc2cccc(OC)c2)nc2ccc(N3CCOCC3)cc2c1=O, CCCc1cc(C(=O)Cc2ccc(F)cc2)c(O)cc1O, CCOC(=O)c1ccc(CC(=O)c2ccc(O)cc2O)o1, Cc1ccc(-n2c(C)cc(=O)cc2C)c(C)c1, CCCOc1ccc(C(=O)NNC(=S)NC(=O)c2ccco2)cc1, CC[C@H](C)[C@H](NC(=O)c1ccc(Cl)cc1)C(=O)OCC(=O)c1ccc2c(c1)NC(=O)CO2, CC(NC(=O)/C(C#N)=C/c1ccc([N+](=O)[O-])o1)c1ccccc1 (stereo not drawn), CCCCNC(=O)/C(C#N)=C/c1ccc(-c2ccc(S(=O)(=O)N3CCOCC3)cc2)o1, Cc1ccc(N=Cc2cc(Cc3ccccc3Cl)cc([N+](=O)[O-])c2O)c(O)c1, CN1C[C@@H]2C(c3ccc(C(F)(F)F)cc3)C3(c4cccnc4)CC2(C3)[C@H]1c1ccccc1 (stereo partly drawn), COc1cc(C(CCN2CCCCC2)c2c(OC)cc(OC)c3c(-c4ccccc4)cc(=O)oc23)cc(OC)c1OC (stereo not drawn), COCCCn1c(SCC(=O)Nc2sc3c(c2C#N)CCCC3)nnc1-c1ccncc1, CCN(CC(=O)NCc1cccs1)S(=O)(=O)c1ccc(C(C)C)cc1, Cc1ccc(C(=O)CSc2n[nH]c(-c3ccco3)n2)cc1C, CS(=O)(=O)n1nc(OC(=O)c2cccc3ccccc23)cc1N, COc1ccc(Cc2nnc(NC(=O)c3ccccc3[N+](=O)[O-])s2)cc1, O=C(O)c1ccccc1NSc1ccccc1[N+](=O)[O-], COc1ccc(C(CCN2CCCC(C)C2)c2c(OC)cc(OC)c3c(-c4ccccc4)cc(=O)oc23)cc1 (stereo not drawn), COc1cc(OC)c2c(-c3ccccc3)cc(=O)oc2c1C(CCN1CCCC1)c1ccc2c(c1)OCO2 (stereo not drawn), COc1ccc(C(CCN2CCCC2)c2c(OC)cc(OC)c3c(-c4ccccc4)cc(=O)oc23)cc1 (stereo not drawn), COc1cc(OC)c2c(-c3ccccc3)cc(=O)oc2c1C(CCN1CCCC(C)C1)c1ccc(N(C)C)cc1 (stereo not drawn), COc1cc(OC)c2c(-c3ccccc3)cc(=O)oc2c1C(CCN1CCCCC1)c1ccc2c(c1)OCO2 (stereo not drawn), COc1cc(OC)c2c(-c3ccccc3)cc(=O)oc2c1C(CCN1CCCCC1)c1ccc(N(C)C)cc1 (stereo not drawn)
